Laboratory results reported in PubChem BioAssay (Tox21).
Records with an inconclusive call do not appear. Entries that show only a call come without a potency. Activity calls are given as the source filed them. Unless noted, calls follow the shape of the full dose curve.

Columns and labels:
[1] = Nuclear factor erythroid 2-related factor 2/antioxidant responsive element (Nrf2/ARE) small molecule agonists: qHTS cell viability counter screen in human keratinocytes (AID 1919968; active = well fitted curve in the direction sought with a large enough effect in the repeat runs; an effect the other way counts as inactive or inconclusive; also: nearly all actives have a fitted effect of over 55% in size; also: potency is read from the fitted curve at half-maximal effect)
Procedure, shortened: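 KeratinoSens HaCaT cells, 1,500/well, preincubated 5 h, then exposed to compounds in DMSO for 23 h at 37 C/5% CO2. Viability read as CellTiter-Fluor fluorescence after 1 h, in the same wells as the ARE-luciferase read.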

[2] = target: Gonadotropin-releasing hormone receptor (Homo sapiens) (UniProt P30968); experiment: Human gonadotropin-releasing hormone receptor (GnRHR) small molecule agonists, calcium flux assay in GnRHR-HEK293 cells (AID 1920063); also: nearly all actives have a fitted effect of over 35% in size; also: potency is read from the fitted curve at half-maximal effect
Procedure, shortened: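 HEK293 cells stably expressing human GnRHR were dye-loaded for 1 h at 37 C. Compound was added in agonist mode and fluorescence (Ex/Em 480/540) recorded kinetically for 3 min. Fifteen concentrations, triplicates.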

[3] = target: KiSS-1 receptor (Homo sapiens) (UniProt Q969F8); experiment: Human kisspeptin (KISS1R) small molecule agonists, calcium flux assay in KISS1R-HEK293 cells (AID 1920064; active = well fitted curve in the direction sought with a large enough effect in the repeat runs; an effect the other way counts as inactive or inconclusive)
Procedure, shortened: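 HEK293 cells stably expressing human KISS1R were loaded with calcium dye for 1 h at 37 C, then given compound; fluorescence (Ex/Em 480/540) was read kinetically for 3 min. Fifteen concentrations, triplicate.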

[4] = G protein-coupled receptor (GPCR) small molecule agonists, calcium flux assay: HEK293 wild type cell line counter screen (AID 1920065)
Procedure, shortened: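 Wild-type HEK293 cells plated 18 h, loaded with calcium dye 1 h at 37 C, then compounds added in agonist mode (ATP as positive control). Kinetic fluorescence Ex/Em 480/540 recorded 3 min at 1 sec intervals; 15 concentrations, triplicate.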

[5] = p53 small molecule agonists, cell-based qHTS assay with rat liver microsomes: qHTS cell viability counter screen (AID 1963580); also: nearly all actives have a fitted effect of over 45% in size
Procedure, shortened: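 Viability is assessed in parallel with the p53 reporter read: HCT-116 p53RE-bla cells receive compounds plus rat microsomes and NADPH (0.5 mg/mL final apiece), incubate 16 h at 37 C, and then CellTiter-Glo luminescence is recorded.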

[6] = p53 small molecule agonists, cell-based qHTS assay: qHTS cell viability counter screen (AID 1963581); also: nearly all actives have a fitted effect of over 45% in size
Procedure, shortened: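 p53RE-bla HCT-116 cells, compounds added 5 h after plating and incubated 16 h at 37 C. Cytotoxicity measured in the same wells as intracellular ATP by CellTiter-Glo luminescence after 30 min at room temperature.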

[7] = target: 5-hydroxytryptamine receptor 2A (Homo sapiens) (UniProt P28223); experiment: 5-hydroxytryptamine receptor 2A (HTR2A) small molecule antagonists, cell-based qHTS assay (AID 1963586); also: nearly all actives have a fitted effect of over 45% in size
Procedure, shortened: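 Antagonist-mode intracellular calcium assay: DOI (4 nM) added after 5 min compound pre-incubation at room temperature to dye-loaded HTR2A-CHO cells. Fluorescence followed for 3 min, sampled every second.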

[8] = target: 5-hydroxytryptamine receptor 2A (Homo sapiens) (UniProt P28223); experiment: 5-hydroxytryptamine receptor 2A (HTR2A) small molecule agonists, cell-based qHTS assay (AID 1963587); also: nearly all actives have a fitted effect of over 30% in size
Procedure, shortened: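 CHO cells stably expressing human HTR2A, plated 18 h, loaded with calcium dye 1 h at 37 C. Agonist mode: compounds added and intracellular calcium fluorescence recorded kinetically for 2 min at 1 sec intervals.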

[9] = target: Muscarinic acetylcholine receptor M1 (Homo sapiens) (UniProt P11229); experiment: Cholinergic receptor muscarinic 1 (CHRM1) small molecule antagonists, cell-based qHTS assay (AID 1963588); also: nearly all actives have a fitted effect of over 40% in size; also: potency is read from the fitted curve at half-maximal effect
Procedure, shortened: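 CHRM1-CHO calcium-flux assay, antagonist mode. Cells were seeded 18 h, dye-loaded 1 h at 37 C and given compound for 5 min at RT, then acetylcholine was added at 50nM. FDSS fluorescence was read 3 min; 15 concentrations, three runs.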

[10] = target: Muscarinic acetylcholine receptor M1 (Homo sapiens) (UniProt P11229); experiment: Cholinergic receptor muscarinic 1 (CHRM1) small molecule agonists, cell-based qHTS assay (AID 1963589); also: nearly all actives have a fitted effect of over 35% in size
Procedure, shortened: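 CHO cells stably expressing human CHRM1 were loaded with calcium dye for 1 h at 37 C, then compound was added in agonist mode. Intracellular calcium fluorescence was followed kinetically at 1 s intervals. Fifteen concentrations were tested in three independent runs.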

[11] = cAMP Responsive Elements (CRE) small molecule antagonists, cell-based qHTS assay (AID 1963591; active = well fitted inhibition curve with a large enough effect in the signal ratio in the repeat runs, not every such curve was filed as active; the % refers to the signal ratio)
Procedure, shortened: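 CRE-bla HEK293T cells plated 18 h, then given compound plus NKH477 at 0.25 uM final for 3 h at 37C. Beta-lactamase reporter read with LiveBLAzer B/G FRET substrate after 2 h at room temperature.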

[12] = target: Beta-2 adrenergic receptor (Homo sapiens) (UniProt P07550); experiment: Adrenergic beta2 receptor (ADRB2) small molecule agonists, cell-based qHTS assay (AID 1963593);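 also: CHO cells stably overexpressing human ADRB2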
Procedure, shortened: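 CHO cells stably over-expressing ADRB2 were plated overnight at 37C, then dosed with compounds plus a stimulation mix containing 100uM IBMX and 25uM Ro-20-1724 for 0.5hr at room temperature. cAMP was measured by HTRF competition, 1hr.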

[13] = target: D(2) dopamine receptor (Homo sapiens) (UniProt P14416); experiment: Dopamine D2 receptor (DRD2) small molecule agonists, cell-based qHTS assay (AID 1963594); also: nearly all actives have a fitted effect of over 35% in size
Procedure, shortened: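 HEK293 cells stably expressing human DRD2, pre-treated with PDE inhibitor Ro20-1724 (0.1 mM final) and compound 10 min at room temperature, then stimulated with NKH477 (200nM […]) for 30 min. cAMP read by HTRF (665/620 nm).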

[14] = target: D(2) dopamine receptor (Homo sapiens) (UniProt P14416); experiment: Dopamine D2 receptor (DRD2) small molecule antagonists, cell-based qHTS assay (AID 1963595; active = well fitted inhibition curve with a large enough effect in the signal ratio in the repeat runs, with a control signal flat; the % refers to the signal ratio)
Procedure, shortened: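 HTRF cAMP read-out at 665 and 620 nm emission (340 nm excitation). Antagonist mode: compounds were tested against 12 nM quinpirole in DRD2-HEK293 cells, with 200 nM NKH477 raising cAMP and 0.1 mM Ro20-1724 blocking its breakdown.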

[15] = p53 small molecule agonists, cell-based qHTS assay (AID 1963582; active = well fitted activation curve with a large enough effect in the signal ratio in the repeat runs, not every such curve was filed as active; the % refers to the signal ratio)
Procedure, shortened: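 p53RE-bla reporter cells, compounds added in DMSO after 5 h plating, incubated 16 h at 37 C. Beta-lactamase read via 2 h room-temperature LiveBLAzer B/G FRET substrate, fluorescence intensity.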

[16] = cAMP Responsive Elements (CRE) small molecule agonists, cell-based qHTS assay (AID 1963590)
Procedure, shortened: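 CRE-bla HEK 293T cells, 2,000/well in DMEM with 10% dialyzed FBS and 25 mM HEPES, pre-incubated 18 h at 37 C, then exposed to compound 3 h at 37 C. Beta-lactamase reporter read with LiveBLAzer B/G FRET substrate after 2 h at room temperature.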

[17] = target: Beta-2 adrenergic receptor (Homo sapiens) (UniProt P07550); experiment: Adrenergic beta2 receptor (ADRB2) small molecule antagonists, cell-based qHTS assay (AID 1963592); also: series mostly up to about 92 µM; nearly all actives have a fitted effect of over 50% in size
Procedure, shortened: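 Cells (CHO, stable ADRB2 overexpression) incubated 18-20hr at 37C; compounds added from DMSO; agonist mix (1nM isoproterenol, 100uM IBMX, 25uM Ro-20-1724) added; 0.5hr RT; d2-cAMP and anti-cAMP-cryptate added; 1hr RT; 665/615 nm read.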

[18] = p53 small molecule agonists, cell-based qHTS assay with human liver microsomes: qHTS cell viability counter screen (AID 1963579); also: nearly all actives have a fitted effect of over 45% in size
Procedure, shortened: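 Metabolically activated exposure: compounds, human liver microsomes and NADPH (0.5 mg/mL final apiece) were added to p53RE-bla cells seeded 5 h earlier, left 16 h at 37 C, and then assessed for viability by CellTiter-Glo luminescence.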

[19] = p53 small molecule agonists, cell-based qHTS assay with human liver microsomes (AID 1963577);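 also: p53 response element beta-lactamase reporter cells with liver microsomes plus NADPH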
Procedure, shortened: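 In this qHTS, p53 response-element beta-lactamase cells receive test compound together with a microsome/NADPH activating system (0.5 mg/mL final each) and are incubated 16 h at 37 C before LiveBLAzer fluorescence detection.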

[20] = p53 small molecule agonists, cell-based qHTS assay with rat liver microsomes (AID 1963578)
Procedure, shortened: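 Agonist mode in p53RE-bla reporter cells, with compounds co-incubated 16 h at 37 C alongside 0.5 mg/mL rat liver microsomes and 0.5 mg/mL NADPH (final), followed by a 2 h LiveBLAzer detection step.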

Chain of 5-hydroxytryptamine receptor 2A (Homo sapiens) (P28223 whole entry, looked up): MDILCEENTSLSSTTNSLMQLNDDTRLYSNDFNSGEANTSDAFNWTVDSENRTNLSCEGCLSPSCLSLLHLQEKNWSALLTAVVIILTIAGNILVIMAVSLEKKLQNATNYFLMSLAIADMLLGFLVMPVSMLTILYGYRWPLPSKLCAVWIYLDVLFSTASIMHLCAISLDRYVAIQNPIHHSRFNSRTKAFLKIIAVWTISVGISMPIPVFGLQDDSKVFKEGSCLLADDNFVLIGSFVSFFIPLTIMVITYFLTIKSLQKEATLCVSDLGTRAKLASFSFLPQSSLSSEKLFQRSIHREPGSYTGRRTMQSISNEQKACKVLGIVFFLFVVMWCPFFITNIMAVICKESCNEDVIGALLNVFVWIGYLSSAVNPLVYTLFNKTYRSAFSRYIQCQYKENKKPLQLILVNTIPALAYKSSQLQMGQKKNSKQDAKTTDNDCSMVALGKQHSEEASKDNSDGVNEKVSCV
Chain of KiSS-1 receptor (Homo sapiens) (Q969F8 whole entry, looked up): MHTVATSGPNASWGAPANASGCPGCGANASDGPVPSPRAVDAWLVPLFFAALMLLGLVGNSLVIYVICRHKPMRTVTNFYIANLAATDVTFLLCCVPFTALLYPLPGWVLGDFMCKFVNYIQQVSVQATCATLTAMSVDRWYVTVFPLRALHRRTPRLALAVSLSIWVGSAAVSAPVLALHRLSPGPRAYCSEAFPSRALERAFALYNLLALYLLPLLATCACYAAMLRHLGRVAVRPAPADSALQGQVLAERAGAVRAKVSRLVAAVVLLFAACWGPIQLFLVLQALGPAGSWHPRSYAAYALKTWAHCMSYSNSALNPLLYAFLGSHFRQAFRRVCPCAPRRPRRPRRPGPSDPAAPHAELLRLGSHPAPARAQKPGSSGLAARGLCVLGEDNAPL
Chain of Gonadotropin-releasing hormone receptor (Homo sapiens) (P30968 whole entry, looked up): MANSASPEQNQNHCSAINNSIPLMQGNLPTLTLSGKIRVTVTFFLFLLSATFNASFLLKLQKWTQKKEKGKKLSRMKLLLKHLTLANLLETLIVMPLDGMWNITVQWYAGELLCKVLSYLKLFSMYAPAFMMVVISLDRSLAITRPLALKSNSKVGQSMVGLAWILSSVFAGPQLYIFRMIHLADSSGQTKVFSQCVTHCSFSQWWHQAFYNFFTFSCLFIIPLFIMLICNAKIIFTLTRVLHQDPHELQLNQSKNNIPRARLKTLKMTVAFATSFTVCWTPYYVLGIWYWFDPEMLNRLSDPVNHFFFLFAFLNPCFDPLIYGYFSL
Chain of D(2) dopamine receptor (Homo sapiens) (P14416 whole entry, looked up): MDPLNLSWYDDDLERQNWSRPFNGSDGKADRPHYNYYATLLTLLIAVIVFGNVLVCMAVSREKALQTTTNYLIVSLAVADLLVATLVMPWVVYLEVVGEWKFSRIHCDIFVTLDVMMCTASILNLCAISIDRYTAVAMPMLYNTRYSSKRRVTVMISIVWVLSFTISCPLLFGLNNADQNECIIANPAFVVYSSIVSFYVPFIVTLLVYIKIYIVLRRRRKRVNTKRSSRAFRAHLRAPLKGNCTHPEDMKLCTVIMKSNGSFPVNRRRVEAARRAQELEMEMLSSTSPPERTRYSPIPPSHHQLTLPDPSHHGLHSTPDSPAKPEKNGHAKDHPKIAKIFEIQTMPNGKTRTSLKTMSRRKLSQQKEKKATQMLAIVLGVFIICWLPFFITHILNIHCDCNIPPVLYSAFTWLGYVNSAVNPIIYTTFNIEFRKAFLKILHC
Chain of Beta-2 adrenergic receptor (Homo sapiens) (P07550 whole entry, looked up): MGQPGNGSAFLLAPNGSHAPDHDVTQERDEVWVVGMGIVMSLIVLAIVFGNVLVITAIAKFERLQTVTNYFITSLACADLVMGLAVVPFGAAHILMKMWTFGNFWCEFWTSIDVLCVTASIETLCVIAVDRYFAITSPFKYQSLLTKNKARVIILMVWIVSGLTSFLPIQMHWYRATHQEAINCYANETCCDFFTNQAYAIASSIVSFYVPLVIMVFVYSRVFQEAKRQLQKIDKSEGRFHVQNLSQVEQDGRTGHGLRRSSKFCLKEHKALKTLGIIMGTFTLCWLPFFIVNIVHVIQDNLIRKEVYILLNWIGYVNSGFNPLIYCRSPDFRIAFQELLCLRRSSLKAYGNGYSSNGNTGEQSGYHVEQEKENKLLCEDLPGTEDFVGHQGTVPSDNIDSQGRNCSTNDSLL
Chain of Muscarinic acetylcholine receptor M1 (Homo sapiens) (P11229 whole entry, looked up): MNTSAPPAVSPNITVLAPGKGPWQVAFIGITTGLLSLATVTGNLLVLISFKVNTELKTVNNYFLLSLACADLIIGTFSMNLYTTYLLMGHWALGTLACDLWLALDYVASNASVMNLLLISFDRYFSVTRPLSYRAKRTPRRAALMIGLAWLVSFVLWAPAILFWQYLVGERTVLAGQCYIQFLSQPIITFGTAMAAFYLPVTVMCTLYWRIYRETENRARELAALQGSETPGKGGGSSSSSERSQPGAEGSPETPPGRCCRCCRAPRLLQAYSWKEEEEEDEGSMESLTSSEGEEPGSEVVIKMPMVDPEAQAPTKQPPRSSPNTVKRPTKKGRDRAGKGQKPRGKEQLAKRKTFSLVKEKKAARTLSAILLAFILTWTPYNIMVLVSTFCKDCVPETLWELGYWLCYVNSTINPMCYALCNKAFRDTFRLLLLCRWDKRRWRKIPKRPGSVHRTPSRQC

Compound: C=C(C)C(=O)OCCCCCCCCCC
- Potency [1]: inactive
- Potency [2]: inactive
- Potency [3]: inactive
- Potency [4]: inactive
- Potency [5]: inactive
- Potency [6]: inactive
- Potency [7]: inactive
- Potency [8]: inactive
- Potency [9]: 42.4 µM (active)
- Potency [10]: inactive
- Potency [11]: inactive
- Potency [12]: inactive
- Potency [13]: inactive
- Potency [14]: inactive

Compound: O=C1NC(=O)C2CC=CCC12 (stereo unspecified)
- Potency [1]: inactive
- Potency [2]: inactive
- Potency [3]: inactive
- Potency [4]: inactive
- Potency [5]: inactive
- Potency [6]: inactive
- Potency [15]: inactive
- Potency [7]: inactive
- Potency [8]: inactive
- Potency [9]: inactive
- Potency [10]: inactive
- Potency [16]: inactive
- Potency [11]: inactive
- Potency [17]: inactive
- Potency [13]: inactive

Compound: CCCCCCCCCCCC(=O)OCC(O)CO (stereo unspecified)
- Potency [1]: inactive
- Potency [2]: inactive
- Potency [3]: inactive
- Potency [4]: inactive
- Potency [5]: inactive
- Potency [6]: inactive
- Potency [7]: inactive
- Potency [9]: inactive
- Potency [10]: inactive
- Potency [11]: inactive
- Potency [17]: inactive
- Potency [12]: inactive
- Potency [13]: inactive
- Potency [14]: inactive

Compound: OCCCCCCCCCCCCBr
- Potency [1]: inactive
- Potency [2]: inactive
- Potency [3]: inactive
- Potency [4]: inactive
- Potency [5]: inactive
- Potency [7]: inactive
- Potency [8]: inactive
- Potency [9]: inactive
- Potency [10]: inactive
- Potency [11]: inactive
- Potency [17]: inactive
- Potency [13]: inactive
- Potency [14]: inactive

Compound: CCOC(=O)c1ccc(N(C)C)cc1
- Potency [1]: inactive
- Potency [2]: inactive
- Potency [3]: inactive
- Potency [4]: inactive
- Potency [18]: inactive
- Potency [6]: inactive
- Potency [8]: inactive
- Potency [10]: inactive
- Potency [16]: inactive
- Potency [11]: inactive
- Potency [17]: inactive
- Potency [12]: inactive
- Potency [13]: inactive
- Potency [14]: inactive

Compound: CNCCC(Oc1ccc(C(F)(F)F)cc1)c1ccccc1 (stereo unspecified)
- Potency [1]: 26.9 µM (active)
- Potency [2]: 38.4 µM (active)
- Potency [3]: inactive
- Potency [19]: inactive
- Potency [20]: inactive
- Potency [18]: inactive
- Potency [5]: inactive
- Potency [6]: inactive
- Potency [15]: inactive
- Potency [16]: inactive
- Potency [11]: inactive
- Potency [17]: inactive
- Potency [13]: inactive
- Potency [14]: inactive

Compound: CC(C)COC(=O)c1ccc(O)cc1
- Potency [1]: inactive
- Potency [2]: inactive
- Potency [3]: inactive
- Potency [19]: inactive
- Potency [20]: inactive
- Potency [18]: inactive
- Potency [5]: inactive
- Potency [6]: inactive
- Potency [15]: inactive
- Potency [7]: inactive
- Potency [9]: inactive
- Potency [10]: inactive
- Potency [17]: inactive
- Potency [14]: inactive

Compound: O=C(O)CCCCCCCCCCCBr
- Potency [1]: inactive
- Potency [2]: inactive
- Potency [3]: inactive
- Potency [19]: inactive
- Potency [20]: inactive
- Potency [18]: inactive
- Potency [5]: inactive
- Potency [7]: inactive
- Potency [8]: inactive
- Potency [10]: inactive
- Potency [17]: inactive
- Potency [13]: inactive
- Potency [14]: inactive

Compound: CCC(CC)Nc1ccc(C)c(C)c1
- Potency [1]: inactive
- Potency [2]: inactive
- Potency [3]: inactive
- Potency [4]: inactive
- Potency [5]: inactive
- Potency [6]: inactive
- Potency [7]: inactive
- Potency [8]: inactive
- Potency [9]: inactive
- Potency [10]: inactive
- Potency [16]: inactive
- Potency [11]: inactive
- Potency [13]: inactive
- Potency [14]: inactive

Compound: Cc1cccc(Nc2ccccc2)c1
- Potency [1]: inactive
- Potency [2]: inactive
- Potency [3]: inactive
- Potency [19]: inactive
- Potency [20]: inactive
- Potency [18]: inactive
- Potency [5]: inactive
- Potency [6]: inactive
- Potency [15]: inactive
- Potency [7]: inactive
- Potency [8]: inactive
- Potency [9]: inactive
- Potency [17]: inactive
- Potency [12]: inactive
- Potency [14]: inactive

Compound: Clc1cccc(Cl)n1
- Potency [1]: inactive
- Potency [2]: inactive
- Potency [3]: inactive
- Potency [19]: inactive
- Potency [20]: inactive
- Potency [18]: inactive
- Potency [5]: inactive
- Potency [6]: inactive
- Potency [7]: inactive
- Potency [8]: inactive
- Potency [9]: inactive
- Potency [10]: inactive
- Potency [16]: inactive
- Potency [11]: inactive
- Potency [17]: inactive
- Potency [12]: inactive
- Potency [13]: inactive
- Potency [14]: inactive

Compound: CCN(CC)CC(=O)Nc1c(C)cccc1C
- Potency [1]: inactive
- Potency [2]: inactive
- Potency [3]: inactive
- Potency [4]: inactive
- Potency [6]: inactive
- Potency [15]: inactive
- Potency [16]: inactive
- Potency [11]: inactive
- Potency [12]: inactive
- Potency [13]: inactive

Compound: COc1ccc(CCN(C)CCCN2CCc3cc(OC)c(OC)cc3CC2=O)cc1OC
- Potency [1]: inactive
- Potency [2]: inactive
- Potency [3]: inactive
- Potency [4]: inactive
- Potency [5]: inactive
- Potency [7]: inactive
- Potency [8]: inactive
- Potency [9]: inactive
- Potency [10]: inactive
- Potency [16]: inactive
- Potency [17]: inactive
- Potency [13]: inactive
- Potency [14]: inactive
